ChEMBL document CHEMBL1157539, “Thousands of chemical starting points for antimalarial lead identification” (Nature, 2010)
Several values for one entry are separate records, joined by “and”; a condition that tells them apart may be missing. Equal entries are not always repeated.

Assays:
Format in all cases: functional
[1] = tested on: Plasmodium falciparum; experiment: GSK_TCMDC: Inhibition of Plasmodium falciparum 3D7 in whole red blood cells, using parasite LDH activity as an index of growth. Test compounds present at 2uM
[2] = tested on: Plasmodium falciparum; experiment: GSK_TCMDC: Inhibition of Plasmodium falciparum Dd2 in whole red blood cells, using parasite LDH activity as an index of growth. Test compounds present at 2uM
[3] = tested on: HepG2; experiment: GSK_TCMDC: Percent inhibition of human HepG2 cell line. Test compounds present at 10uM.

SMILES	Inhibition [1]	Inhibition [2]	Inhibition [3]
Cc1nc(-c2ccc3c(c2)CCN(CCC2CCC(NC(=O)c4cc5cccc(Cl)c5[nH]4)CC2)CC3)no1.Cl (stereo unspecified)	100%	46%	36%
O=C(NCC1CCC(C(=O)O)CC1)c1ccc(/C=C/C(=O)N2CCc3ccccc3C2c2ccc3c(c2)OCO3)cc1 (stereo unspecified)	91%	17%	66%
CS(=O)(=O)c1ccc(-n2nc(C(F)(F)F)cc2-c2ccc(C=NOCC(=O)O)o2)cc1	87%	0%	0%
CC1CCC(NCc2c(O)ccc3ccccc23)CC1.Cl (stereo unspecified)	95%	77%	13%
CCCCCCCCc1nc(C)c(Br)c(O)c1Br	96%	95%	2%
O=C(Nc1cccc(-c2cccc(-c3nc4cc(C(F)(F)F)ccc4[nH]3)c2)c1)c1ccncc1	100%	61%	52%
CCCCCN1CCN(Cc2cccc(NC(=O)c3ccc(Cl)c(Cl)c3)c2)CC1.O=C(O)C(F)(F)F	90%	33%	24%
CCN1CCN(C(=O)NC(C(=O)N(C)Cc2ccc(-c3ccc(C(F)(F)F)cc3)cc2)c2cccs2)C(=O)C1=O (stereo unspecified)	99%	95%	0%
CN(Cc1ccncc1)C(Cc1ccccc1)C1CCN(Cc2ccc(O)c(Cl)c2)CC1 (stereo unspecified)	96%	97%	22%
Cn1c(CN2CCC(N3CCc4cc(NC(=O)c5ccco5)ccc43)C2)cc2ccccc21 (stereo unspecified)	91%	92%	0%
O=C(NCC1COc2ccccc2O1)c1cnc2c(c1)nc(-c1c[nH]c(-c3ccccc3)n1)n2CCSCc1c(F)cccc1Cl (stereo unspecified)	95%	10%	6%
CN1CCN(CCNc2c3ccccc3nc3c2ccc2ccccc23)CC1.Cl	100%	66%	76%
COc1ccc(CCNCCCCCCNCCc2ccccc2Cl)cc1OC.Cl	96%	3%	13%
O=C(Nc1ccccc1O)C1CCN(c2ncnc3cc(-c4ccc(F)cc4)sc23)CC1	97%	94%	10%
CCCCN1CCCC[C@H]1[C@@H](O)c1ccnc2ccc(OCC)cc12	100%	88%	6%
O=C(N[C@@H](Cc1ccccc1)C(=O)NC1CCCc2ccccc21)c1ccc(O)c(-c2cccc(C(F)(F)F)c2)c1 (stereo partly specified)	91%	41%	0%
CC(=O)c1c(CC(=O)O)c2ccccc2n1O	98%	0%	16%
CCOc1cc(C(=O)NC2CCN(Cc3ccccc3)CC2)ccc1-c1nc2cc(Cl)c(F)cc2[nH]1	100%	51%	13%
CN1CCC(NCc2cccc(-c3cccc(-c4nc5cc(C(F)(F)F)ccc5[nH]4)c3)c2)CC1.O=C(O)C(F)(F)F	100%	100%	35%
CC(C)c1cc(C(=O)N[C@@H](Cc2ccccc2)[C@H](O)CNC2CCCCC2)cc(N2CCCC2=O)c1	100%	98%	0%
COc1cccc(N(CCCN2C(=O)c3cccc4cccc(c34)C2=O)C(=O)c2ccccc2C)c1	86%	70%	20%
C=C[C@H]1CN2CC[C@H]1C[C@H]2[C@H](O)c1ccnc2ccc(OC)cc12.Cl [QUININE HYDROCHLORIDE]	99% and 100%	79% and 99%	13% and 0%
O=C(O)C(F)(F)F.c1ccc2[nH]c(-c3ccc(-c4ccc(CNCC5CCCO5)cc4)s3)nc2c1 (stereo unspecified)	100%	87%	27%
CCC(=O)N(c1ccccc1)C1CCN(CCCC(NC(=O)Nc2cc(C(F)(F)F)cc(C(F)(F)F)c2)c2ccc(Cl)c(Cl)c2)CC1 (stereo unspecified)	99%	18%	29%
Cc1cc(N[C@@H](CC(C)C)C(=O)Nc2ccccc2)nc(NCCc2ccc(F)cc2)n1.O=C(O)C(F)(F)F	100%	94%	8%
COc1ccc(C(=O)NCC(C)(C)c2nc(-c3ccc(Cl)c(O)c3)c(-c3ccncc3)[nH]2)cc1OCCN(C(C)C)C(C)C.Cl	100%	96%	62%
NC(=O)c1ccc(NCC(=O)Nc2cccc(-c3cccc(-c4nc5cc(C(F)(F)F)ccc5[nH]4)c3)c2)cc1	99%	41%	32%
